Reference: the supplement of paper PMC8773631
Counter-ions that a name gives are not always drawn. ± gives the uncertainty stated by the source.

test system: NCC-MFS5-C1; assay: cell viability relative to DMSO control; higher = less growth inhibition; settings: 10 µM; treatment time: 3 days
Protocol: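 NCC-MFS5-C1 myxofibrosarcoma cells (1x10^4 per well, 384-well) were treated on day 2 with 10 µM of each drug. On day 5, viability was read by CCK-8 absorbance at 450 nm and normalised to the DMSO control (%), n = 2.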

Which cell viability does the source give for O=C(CCCCCCC(=O)Nc1ccccc1)NO [Vorinostat (SAHA, MK0683)] here?
The cell viability was 34.5 ± 7.2%.

Which cell viability does the source give for Cc1[nH]c(/C=C2\C(=O)Nc3ccccc32)c(C)c1CCC(=O)O [Orantinib (TSU-68, SU6668)] here?
The cell viability was 80.2 ± 1.5%.

How did the cell viability turn out when CC1=C(/C=C/C(C)=C/C=C/C(C)=C/C(=O)O)C(C)(C)CCC1 [Tretinoin] was run?
Its cell viability is 78.5 ± 4.5%.

With CO[C@@]12[C@H](COC(N)=O)C3=C(C(=O)C(C)=C(N)C3=O)N1C[C@@H]1N[C@@H]12 [Mitomycin C] as the compound, how does the cell viability read?
Its cell viability is 41.7 ± 3.7%.

With Cc1ccc(Nc2nccc(N(C)c3ccc4c(C)n(C)nc4c3)n2)cc1S(N)(=O)=O as the compound, how does the cell viability read?
Its cell viability is 61 ± 11%.

With COc1cc2/c(=N/c3ccc(Br)cc3F)nc[nH]c2cc1OCC1CCN(C)CC1 [Vandetanib (ZD6474)] as the compound, how does the cell viability read?
Its cell viability is 52.5 ± 2.8%.

CN1c2cc(O)c(N=NC(N)=O)cc2CC1S(=O)(=O)O (stereo not given) [Carbazochrome sodium sulfonate (AC-17)] was tested. Which cell viability did it give?
The cell viability was 78.6 ± 7.6%.

For CCCCCCNC(=O)n1cc(F)c(=O)[nH]c1=O [Carmofur], which cell viability is on record?
Its cell viability is 81.5 ± 1.1%.

CS(=O)(=O)CCNCc1ccc(-c2ccc3ncnc(Nc4ccc(OCc5cccc(F)c5)c(Cl)c4)c3c2)o1 [Lapatinib] was tested. Which cell viability did it give?
The cell viability was 58.6 ± 2.2%.

CC[C@]1(O)C[C@@H]2CN(CCc3c([nH]c4ccccc34)[C@@](C(=O)OC)(c3cc4c(cc3OC)N(C)[C@H]3[C@@](O)(C(=O)OC)[C@H](OC(C)=O)[C@]5(CC)C=CCN6CC[C@]43[C@@H]65)C2)C1 [Vinblastine sulfate] was tested. Which cell viability did it give?
Its cell viability is 35.1 ± 2.5%.

CN(N=O)C(=O)NC1C(O)OC(CO)C(O)C1O (stereo not given) [Streptozotocin (STZ)] was tested. Which cell viability did it give?
Its cell viability is 113 ± 27%.

CCCCNc1ncc(-c2ccc(CN3CCOCC3)cn2)c(NC2CCC(O)CC2)n1 (stereo not given) was tested. Which cell viability did it give?
Its cell viability is 36.41 ± 0.22%.

For CCS(=O)(=O)N1CCN(c2ccc(Nc3ncc(C(N)=O)c(NC4CC4)n3)cc2)CC1, which cell viability is on record?
The cell viability was 61.5 ± 1.8%.

Fc1ccc(C(c2ccc(F)cc2)N2CCN(C/C=C/c3ccccc3)CC2)cc1 [Flunarizine 2HCl] was tested. Which cell viability did it give?
Its cell viability is 114 ± 12%.

With CC#CCn1c(N2CCC[C@@H](N)C2)nc2c1c(=O)n(Cc1nc(C)c3ccccc3n1)c(=O)n2C [Linagliptin] as the compound, how does the cell viability read?
Its cell viability is 92.8 ± 5.3%.

CCC[C@@H]1C[C@@H](C(=O)N[C@@H]([C@H]2O[C@H](SC)[C@H](O)[C@@H](O)[C@H]2O)[C@@H](C)O)N(C)C1 [Lincomycin HCl] was tested. Which cell viability did it give?
Its cell viability is 80.5 ± 9.3%.

How did the cell viability turn out when Nc1ccn([C@@H]2O[C@H](CO)[C@@H](O)C2(F)F)c(=O)n1 [Gemcitabine HCl] was run?
Its cell viability is 79.5 ± 5%.

CC(=O)O[C@@]12CO[C@@H]1C[C@H](O)[C@@]1(C)C(=O)[C@H](O)C3=C(C)[C@@H](OC(=O)[C@H](O)[C@@H](NC(=O)OC(C)(C)C)c4ccccc4)C[C@@](O)([C@@H](OC(=O)c4ccccc4)[C@H]21)C3(C)C [Docetaxel] was tested. Which cell viability did it give?
Its cell viability is 67 ± 2.2%.

With Nc1nnc(-c2cccc(Cl)c2Cl)c(N)n1 [Lamotrigine] as the compound, how does the cell viability read?
Its cell viability is 90 ± 4.7%.

COc1cc(Nc2c(C#N)cnc3cc(OCCCN4CCN(C)CC4)c(OC)cc23)c(Cl)cc1Cl [Bosutinib (SKI-606)] was tested. Which cell viability did it give?
The cell viability was 22.1 ± 0.85%.

How did the cell viability turn out when Clc1ccc(C(c2ccccc2Cl)C(Cl)Cl)cc1 (stereo not given) [Mitotane] was run?
The cell viability was 76.1 ± 3.1%.

With COC(=O)C1=C(C#N)NC(C)=C(C(=O)OC(C)C)C1c1cccc([N+](=O)[O-])c1 (stereo not given) [Nilvadipine] as the compound, how does the cell viability read?
Its cell viability is 86 ± 4.2%.

For Cc1ccc(F)c(NC(=O)Nc2ccc(-c3cccc4[nH]nc(N)c34)cc2)c1 [Linifanib (ABT-869)], which cell viability is on record?
The cell viability was 46.3 ± 12%.

O=C(Nc1nc2cccc(-c3ccc(CN4CCS(=O)(=O)CC4)cc3)n2n1)C1CC1 [Filgotinib (GLPG0634)] was tested. Which cell viability did it give?
The cell viability was 93.1 ± 4.5%.

With CCN(CC)CCNC(=O)c1c(C)[nH]c(/C=C2\C(=O)Nc3ccc(F)cc32)c1C [Sunitinib] as the compound, how does the cell viability read?
The cell viability was 67.9 ± 9.6%.

O=c1[nH]c(=O)n(C2CCCO2)cc1F (stereo not given) was tested. Which cell viability did it give?
Its cell viability is 88.2 ± 5.4%.

With C/C=C1\NC(=O)[C@H]2CSSCC/C=C/[C@H](CC(=O)N[C@H](C(C)C)C(=O)N2)OC(=O)[C@H](C(C)C)NC1=O [Romidepsin (FK228, Depsipeptide)] as the compound, how does the cell viability read?
Its cell viability is -1.35 ± 0.8%.

Which cell viability does the source give for CCc1ccc(CCOc2ccc(CC3SC(=O)NC3=O)cc2)nc1 (stereo not given) [Pioglitazone] here?
Its cell viability is 95.3 ± 2.9%.

With COc1cc(N2CCC(N3CCN(C)CC3)CC2)ccc1Nc1ncc(Cl)c(Nc2ccccc2S(=O)(=O)C(C)C)n1 as the compound, how does the cell viability read?
Its cell viability is 52.7 ± 1.8%.

With CS(=O)(=O)c1ccc(C(=O)Nc2ccc(Cl)c(-c3ccccn3)c2)c(Cl)c1 [Vismodegib (GDC-0449)] as the compound, how does the cell viability read?
The cell viability was 70.2 ± 7.4%.

How did the cell viability turn out when C#Cc1cccc(Nc2ncnc3cc(OCCOC)c(OCCOC)cc23)c1 [Erlotinib] was run?
The cell viability was 81.7 ± 5.8%.

COc1cc([C@@H]2c3cc4c(cc3[C@@H](O[C@@H]3O[C@@H]5CO[C@@H](C)O[C@H]5[C@H](O)[C@H]3O)[C@H]3COC(=O)[C@H]23)OCO4)cc(OC)c1O [Etoposide] was tested. Which cell viability did it give?
The cell viability was 74.3 ± 9%.

Which cell viability does the source give for CN(CCOc1ccc(CC2SC(=O)NC2=O)cc1)c1ccccn1 (stereo not given) [Rosiglitazone] here?
Its cell viability is 88.53 ± 0.85%.

O=C1CCC(N2C(=O)c3ccccc3C2=O)C(=O)N1 (stereo not given) [Thalidomide] was tested. Which cell viability did it give?
The cell viability was 84.4 ± 8.3%.

With COc1cc2c(cc1O)CC[C@@H]1[C@@H]2CC[C@]2(C)[C@@H](O)CC[C@@H]12 [2-Methoxyestradiol (2-MeOE2)] as the compound, how does the cell viability read?
Its cell viability is 57.5 ± 7.6%.

How did the cell viability turn out when CCC(C)n1ncn(-c2ccc(N3CCN(c4ccc(OCC5COC(Cn6cncn6)(c6ccc(Cl)cc6Cl)O5)cc4)CC3)cc2)c1=O (stereo not given) [Itraconazole] was run?
Its cell viability is 77.7 ± 15%.

How did the cell viability turn out when C=CC(=O)N1CCC[C@@H](n2nc(-c3ccc(Oc4ccccc4)cc3)c3c(N)ncnc32)C1 was run?
The cell viability was 79.2 ± 0.35%.

Which cell viability does the source give for COc1cc([C@@H]2c3cc4c(cc3[C@@H](O[C@@H]3O[C@@H]5CO[C@@H](c6cccs6)O[C@H]5[C@H](O)[C@H]3O)[C@H]3COC(=O)[C@H]23)OCO4)cc(OC)c1O [Teniposide] here?
Its cell viability is 76.7 ± 4.4%.

How did the cell viability turn out when COC(=O)c1ccc2c(C(=Nc3ccc(N(C)C(=O)CN4CCN(C)CC4)cc3)c3ccccc3)c(O)[nH]c2c1 [Nintedanib (BIBF 1120)] was run?
The cell viability was 39.1 ± 0.64%.

Which cell viability does the source give for COc1cc2nccc(Oc3ccc(NC(=O)C4(C(=O)Nc5ccc(F)cc5)CC4)cc3)c2cc1OC here?
The cell viability was 93.8 ± 6.7%.
